Screening results from PubChem BioAssay.
Hits are enriched below; roughly 21% of the tested compounds scored in any of these assays.
Pf growth 96h – P. falciparum growth inhibition at 96 hour, primary screen for plastid delayed-death inhibitors. P. falciparum luciferase reporter growth, 96 h. Potency, µM (titrated, usually from 28.7 µM), for inactives: top-dose activity change, negative = inhibition, hits mostly inhibitors. 6.9% of 320,000 active. AID 504834; further: potency means the concentration at half of the fitted maximal effect; on the % scale 0 is the no-effect control and ±100 the full control effect
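Erythrocytes infected with luciferase-expressing P. falciparum were dispensed at 2% hematocrit and 0.05% parasitemia (final), then incubated with compounds 96 hours at 37 C in 5% CO2. Luminescence after detection reagent addition reported growth.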
Pf growth 48h – P. falciparum growth inhibition at 48 hours (one generation). P. falciparum luciferase growth in erythrocytes, 48 h. Potency, µM (series often up to 28.7 µM), without a hit: top-dose activity change, negative = inhibition, hits mostly inhibitors. 5.9% of 310,000 active; further: potency means the concentration at half of the fitted maximal effect; on the % scale 0 is the no-effect control and ±100 the full control effect
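First compound was added to culture medium, then infected red cells at 0.1% parasitemia and 2% hematocrit (final). After incubation at 37 C under 5% CO2, luciferase detection reagent was dispensed and light output recorded.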
Shiga toxin inh – blocks Shiga toxin action in Vero cells. inhibition, % at 38.7 µM. 9.2% of 290,000 active. AID 2315. Vero cells, Shiga toxin protein synthesis inhibition reporter; in the data active means inhibition mostly above about 28%, no sharp cut-off; inactive means mostly below about 43%; further: 0% is about no effect
CHX counter – counter-screen hit for Shiga toxin inhibitors, cycloheximide; cell reporter, cycloheximide protein synthesis inhibition counterscreen; max response, %; 12% of 300,000 active; AID 2314; in the data active means max response mostly above about 13%, no sharp cut-off; inactive means mostly below about 14%; further: read at 38.3 µM for the half of the compounds with a filed dose; 0% is about no effect
* hit, by the source's call; [ ] = remark or other dose. Unless noted, the call rests on the fitted dose curve; in most records, active means well fitted inhibition curve with a large enough effect; inconclusive means small, poorly fitted or top-dose-only effect, or another doubt; inactive means no such curve, though single readings can be large or run the other way.

How did COc1ccc(C2C(C(=O)OCC3CCCO3)=C(C)NC3=C2C(=O)CC(c2ccco2)C3)cc1O (stereo not given) do in these assays?
Pf growth 96h: 10.4µM*; Pf growth 48h: inconclusive; Shiga toxin inh: -17.5; CHX counter: -2.2

How did O=C(/C=C/c1ccc(F)cc1)Nc1cc(S(=O)(=O)N2CCOCC2)ccc1N1CCCC1 do in these assays?
Pf growth 96h: inconclusive; Pf growth 48h: -6.1%; Shiga toxin inh: -16.0; CHX counter: -2.8

Results for CC(C)CNC(=O)/C(C#N)=C1\N=C(NC(=O)c2ccco2)c2ccccc21 ?
Pf growth 96h: inconclusive; Pf growth 48h: inconclusive; Shiga toxin inh: 34.0; CHX counter: 12.4*

Results for CC(OC(=O)Cc1c[nH]c2ccccc12)C(=O)Nc1ccccc1[N+](=O)[O-] (stereo not given) ?
Pf growth 96h: 11.9%; Pf growth 48h: 28.0%

What do the screens show for `CCOC(=O)C1=C(O)/C(=C\c2cccs2)N=C1C`?
Pf growth 96h: inconclusive; Pf growth 48h: -23.7%; Shiga toxin inh: -13.5; CHX counter: -1.3

What do the screens show for `COc1ccc(/C=C/C(=O)NC(=S)Nc2ccccn2)cc1`?
Pf growth 96h: 62.0%; Pf growth 48h: 107.4%; Shiga toxin inh: 89.7*; CHX counter: 46.8*

Results for COc1ccc2c(c1)C(c1cc(OC)c(OC)c(OC)c1)CC(=O)O2 (stereo not given) ?
Shiga toxin inh: inactive; CHX counter: 8.0

Results for CC1=CC(C)(C)N2C(=O)C3(SCC(=O)N3c3ccc(F)cc3)c3cc(C)cc1c32 (stereo not given) ?
Pf growth 96h: 4.15µM*; Shiga toxin inh: -18.1; CHX counter: -4.1

What do the screens show for `O=C(c1ccc(S(=O)(=O)Cc2ccccc2F)c([N+](=O)[O-])c1)N1CCCC1`?
Pf growth 96h: inconclusive; Pf growth 48h: -15.9%; Shiga toxin inh: 12.9; CHX counter: 6.4

How did CC(=C\C(=O)O)/C(=C\c1cccc2ccccc12)C(=O)O do in these assays?
Pf growth 96h: 11.1%; Pf growth 48h: inconclusive; Shiga toxin inh: 82.7*; CHX counter: 24.9*

How did Cc1ccc(/C=C2\SC(=S)N(CC3CCCO3)C2=O)o1 (stereo not given) do in these assays?
Pf growth 96h: inconclusive; Pf growth 48h: -29.8%; Shiga toxin inh: 8.5; CHX counter: 1.3

How did COc1ccc(NC(=O)CSc2nnc(NC(=O)c3ccccc3C(=O)O)s2)cc1 do in these assays?
Pf growth 96h: inconclusive; Pf growth 48h: inconclusive; Shiga toxin inh: -13.9; CHX counter: -3.0

Results for Cc1cc(C)nc(SCC(=O)Nc2nonc2N)n1 ?
Pf growth 96h: -0.7%; Pf growth 48h: 8.5%; Shiga toxin inh: 8.4; CHX counter: 2.2

Results for CC(OC(=O)CNC(=O)c1sc2ccccc2c1Cl)c1ccccc1 (stereo not given) ?
Pf growth 96h: 12.2%; Pf growth 48h: -11.5%

How did CCOC(=O)C1(CCOc2ccccc2)CCN(Cc2ccc(C)s2)CC1 do in these assays?
Pf growth 96h: 10.4µM*; Pf growth 48h: 13.1µM*; Shiga toxin inh: -9.2; CHX counter: -0.7

Results for COc1ccc(CCC(=O)NCc2cn3ccccc3n2)cc1 ?
Pf growth 96h: -28.5%; Pf growth 48h: -15.1%; Shiga toxin inh: 4.2; CHX counter: 8.2

Results for CC[C@H](C)[C@H](NC(=O)OCc1ccccc1)C(=O)OCC(=O)Nc1ccc(N2CCOCC2)cc1 ?
Pf growth 96h: -0.5%; Pf growth 48h: 1.2%

Results for N#Cc1c(/N=C/c2ccc(O)cc2O)sc2c1C1CCN2CC1 ?
Pf growth 96h: 7.4%; Pf growth 48h: -18.5%; Shiga toxin inh: 17.4; CHX counter: 9.9*

Results for CCCn1c(=N)n(CC(O)c2ccc(C)cc2)c2ccccc21 (stereo not given) ?
Pf growth 96h: 4.15µM*; Pf growth 48h: 5.22µM*; Shiga toxin inh: 30.7; CHX counter: -1.0

How did COc1ccc(C2C=C3CNS(=O)(=O)C3CC2OC(=O)c2cccs2)cc1 (stereo not given) do in these assays?
Shiga toxin inh: -10.5; CHX counter: 9.1

Results for O=C(CNC(=O)c1cccc([N+](=O)[O-])c1)NC1CCCc2ccccc21 (stereo not given) ?
Pf growth 96h: inconclusive; Pf growth 48h: -6.6%

How did CN(Cc1ccccc1)C(=O)Cn1c(=O)c2cccn2c2cccnc21 do in these assays?
Pf growth 96h: inconclusive; Pf growth 48h: 0.0%; Shiga toxin inh: -6.6; CHX counter: -3.2

What do the screens show for `O=C(Nc1ccc(Br)cc1F)c1ccncc1`?
Pf growth 48h: 107.8%; Shiga toxin inh: 56.1*; CHX counter: 25.1*
